Source: PubChem BioAssay
In the library only some 0.5% were active in any assay of this set; here they are far more common.
E coli growth-1: E. coli V3065 growth inhibition, primary screen, counter-screen for AddAB inhibitor project, absorbance, OD600; inhibition, % at 11.9 µM; hit rate 0.27% among 330,000; AID 449728, 2010; 18 h;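 active means inhibition above the campaign's mean inhibition across all tested compounds plus 3 SD, cut at about 9.9% in these data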;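 further: uninfected addAB+ strain grown without phage in ampicillin broth; 0% = DMSO wells and 100% = ciprofloxacin 0.95 µg/ml wells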
phage Ecoli inh: growth loss of phage-infected E. coli, primary screen, RecBCD inhibitor project, absorbance, with phage, HTS | hit rate 0.26% among 360,000 | inhibition, % at 11.9 µM; in the data active means inhibition above about 11%
AddAB inh: growth inhibition of E. coli expressing H. pylori AddAB, primary screen, AddAB inhibitor project, absorbance; inhibition, % at 11.9 µM; hit rate 0.29% among 330,000; in the data active means inhibition above about 12%;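 further: 0% = vehicle wells of infected cells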
E coli growth-2: E. coli growth inhibition, primary screen, OD600 | Escherichia coli growth, 23 h; active compounds read low | OD600 absorbance (no concentration beside the values) | hit rate 0.21% among 330,000;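 active means OD600 absorbance below the run mean of sample wells minus 3.6 SD, in any replicate, cut at about 0.56 in these data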
Tat export inh: E. coli Tat export inhibitors, primary screen, MC4100, TorA-mCherry reporter, fluorescence, single point | hit rate 0.036% among 340,000 | inhibition, % at 10 µM | AID 488895, 2010;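 active means mean replicate inhibition at least 50% and at least half of replicates individually reaching 50%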;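 further: exported cargo escapes ClpAP degradation while cytoplasmic cargo is degraded and loses fluorescence; 0% = median of neutral control wells and 100% = median of NaSCN control wells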
AddAB conf: growth loss of phage-infected E. coli expressing H. pylori AddAB, confirmation, AddAB inhibitor project, absorbance, E. coli V3065, T4 phage, triplicate. AID 488942, 2010. inhibition, % at 11.9 µM. shares compounds with AddAB inh. OD; T4 phage with gene 2 nonsense mutations. hit rate 64% among 880;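 active means mean inhibition above a set limit taken from the earlier primary screen, cut at about 13% in these data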;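 further: higher means less bacterial growth since AddAB block lets phage replicate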
RecBCD counter: growth loss of RecBCD+ E. coli with mutant T4 phage, counter-screen for AddAB inhibitor project, absorbance, V66 E. coli | shares compounds with AddAB inh | OD growth | inhibition, % at 11.9 µM | hit rate 73% among 880;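 active means mean inhibition above the mean of solvent-only control wells plus 3 SD, cut at about 4% in these data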;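 further: optical density read after an 18 h incubation at 37 °C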
bact viab count: bacterial viability inhibition counter-screen, confirmation, counter-screen for AddAB inhibitor project, absorbance; hit rate 35% among 880; shares compounds with AddAB inh; inhibition, % at 11.9 µM; AID 488956, 2010; absorbance (AddAB counterscreen); in the data active means inhibition above about 25%
RecBCD conf: growth loss of phage-infected RecBCD+ E. coli, confirmation, RecBCD inhibitor project, absorbance, E. coli V66, T4 gene 2 phage; AID 651982, 2013; inhibition, % at 11.9 µM; hit rate 45% among 890; shares compounds with phage Ecoli inh; E. coli V66 + T4 2- phage, growth OD;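 active means mean inhibition over triplicates exceeding the hit threshold derived in the original primary screen, cut at about 11% in these data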
Ecoli viability: E. coli viability inhibition, counter-screen for RecBCD inhibitor project, absorbance, high throughput; shares compounds with phage Ecoli inh; absorbance (OD) growth; inhibition, % at 11.9 µM; hit rate 29% among 890; AID 651983, 2013; in the data active means inhibition above about 20%;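 further: E. coli strain V66 grown with compound alone and no phage infection; 0% = bacteria with DMSO vehicle only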
AddAB phage OD: growth loss of phage-infected AddAB-carrying E. coli, confirmation, counter-screen for RecBCD inhibitor project, absorbance, E. coli V3065, T4 phage. shares compounds with phage Ecoli inh. E. coli expressing H. pylori AddAB + T4 phage, OD growth; gene 2 mutant T4, recBCD-deleted host. inhibition, % at 11.9 µM. hit rate 45% among 890. AID 651984, 2013;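 active means mean inhibition above the solvent-only control wells' mean plus 3 SD, cut at about 22% in these data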;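 further: higher means less bacterial growth from phage killing when AddAB is blocked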
An asterisk follows results filed as active; / = no result given.

SMILES	E coli growth-1	phage Ecoli inh	AddAB inh	E coli growth-2	Tat export inh	AddAB conf	RecBCD counter	bact viab count	RecBCD conf	Ecoli viability	AddAB phage OD
Cc1cc(=O)[nH]c(NN=Cc2ccccn2)n1	/	/	/	0.533	/	/	/	/	/	/	/
CC(=NNC(=O)Cc1ccc(Cl)cc1)c1cccnc1	/	/	/	0.699	/	/	/	/	/	/	/
CC(C)(C)OC(=O)NCCCCC(NC(=O)c1nc[nH]c1C(=O)NCc1ccccc1)C(=O)OC(C)(C)C (stereo unspecified)	/	/	/	0.689	/	/	/	/	/	/	/
Oc1ccc(Cl)cc1Cc1cc(Cl)ccc1O	12.1*	13.5*	13.3*	0.13*	-0.3	6.2	13.9*	2.7	9.1	10.9	7.2
O=C(CSc1nc2ccccc2[nH]1)Nc1ccc(N2CCOCC2)cc1	13.8*	13.3*	25.1*	0.596	-16.1	13.5*	16.9*	15.3	7.8	11.7	13.3
O=C1c2ccccc2NC(c2ccc(-c3cccs3)o2)N1O (stereo unspecified)	6.2	9.2	4.5	0.693	-10.3	/	/	/	/	/	/
C=CC[n+]1c(/C=C2\C=Cc3cc(C)ccc3N2CC)ccc2ccccc21	21.8*	11.7*	19.9*	0.534	-8.5	65.7*	6.6*	24.4	3.3	2.5	36.3*
Cc1nn(-c2ccccc2)c(N2CCCC2)c1/C=N/NC(=O)c1ccccc1O	1.6	-0.8	2.8	/	1.8	/	/	/	/	/	/
CN(C)S(=O)(=O)c1cccc(NC(=S)NN=Cc2ccco2)c1	/	/	/	0.644	/	/	/	/	/	/	/
CCn1cc(C(=O)O)c(=O)c2cc(F)c(N3CCN(C(=S)NC(=O)c4ccccc4)CC3)cc21	101.5*	82.3*	100.7*	0.077*	21.4	99.1*	100.2*	102.9*	99.5*	99.6*	99.8*
C=CCNC(=O)C=Cc1cccs1	/	/	/	0.72	/	/	/	/	/	/	/
CC(C)(C(=O)NC(CO)c1ccccc1)C(=O)NC(CO)c1ccccc1 (stereo unspecified)	/	/	/	0.683	/	/	/	/	/	/	/
Cc1ccc(CNC(=O)c2ccc3c(=O)c(O)c(-c4ccc(C)cc4)[nH]c3c2)cc1	20.0*	17.3*	16.9*	0.64	2.7	20.9*	18.6*	20.3	11.0*	14.9	19.4
CCn1ccc(=O)c2cc3c(cc21)OCO3	1.8	0.3	3.2	0.679	13.9	/	/	/	/	/	/
C=CCNC(=O)c1cn(CC)c2cc(N3CCN(C(=O)c4ccco4)CC3)c(F)cc2c1=O	98.6*	25.2*	98.6*	0.0565*	13.7	99.4*	18.9*	100.7*	12.2*	14.9	99.7*
O=C(NC(NC(=S)Nc1ccc(Cl)c(Cl)c1)C(Cl)(Cl)Cl)c1ccco1 (stereo unspecified)	14.1*	13.7*	14.4*	0.62	-30.8	20.2*	12.7*	13.9	7.5	10.3	11.3
Cc1ccc2nc(Cl)c(C=Nn3c(C)nnc3C)cc2c1	/	/	/	0.69	/	/	/	/	/	/	/
CC[C@H]1OC(=O)[C@H](C)[C@@H](O[C@H]2C[C@@](C)(OC)[C@@H](O)[C@H](C)O2)[C@H](C)[C@@H](O[C@@H]2O[C@H](C)C[C@H](N(C)C)[C@H]2O)[C@](C)(O)C[C@@H](C)C(=O)[C@H](C)[C@@H](O)[C@]1(C)O	20.2*	26.9*	22.4*	/	38.5	44.6*	16.7*	17.6	18.9*	19.7*	32.1*
